Data reported in the supplement of paper PMC10849652.
About 8,800 targets were measured; listed, in parts, are those with a hit and a random draw of the rest. About 0.5% of all pairs of compound and target were hits.

Experiments:
Assay in all cases: log2 fold change, soluble protein after heating vs DMSO (PISA); higher = thermal stabilisation; K562 lysate, 10 uM; active = over 0.2 and 3.5 SD of the protein, either way, in both replicates (recomputed)
[1] = compound: NCC(=O)Nc1ccc(-n2nc(C(F)(F)F)cc2-c2ccc3c(ccc4ccccc43)c2)cc1
How it was run: (§1)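 Log-two fold change in thermal stability relative to solvent controls is reported from duplicates. For each sample, crude K562 extract from dounce-homogenised pellets in PBS pH 7.4 with 1 mM MgCl2, at 1 mg/mL protein, was treated with 10 μM compound for 30 min. Aliquots heated for 3 min across 48°C-58°C were pooled, brought to 0.5% NP-40 at 4°C and cleared at 21,000xg for 90 min. The supernatant was quantified by TMTpro 16plex LC-MS/MS with channel sums equalised.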

vorinostat = compound: O=C(CCCCCCC(=O)Nc1ccccc1)NO [vorinostat]
How it was run: as §1

silmitasertib = compound: O=C(O)c1ccc2c(c1)nc(Nc1cccc(Cl)c1)c1ccncc12 [silmitasertib]
How it was run: as §1

[2] = compound: O=C1NC(=O)C(c2cnc3ccccn23)=C1c1cn2c3c(cc(F)cc13)CN(C(=O)N1CCCCC1)CC2
How it was run: as §1

entospletinib = compound: c1cn2cc(-c3ccc4cn[nH]c4c3)nc(Nc3ccc(N4CCOCC4)cc3)c2n1 [entospletinib]
How it was run: as §1

## GGT7 (UniProt Q9UJ14)
Sequence of UniProt Q9UJ14 (Q9UJ14 whole entry, looked up): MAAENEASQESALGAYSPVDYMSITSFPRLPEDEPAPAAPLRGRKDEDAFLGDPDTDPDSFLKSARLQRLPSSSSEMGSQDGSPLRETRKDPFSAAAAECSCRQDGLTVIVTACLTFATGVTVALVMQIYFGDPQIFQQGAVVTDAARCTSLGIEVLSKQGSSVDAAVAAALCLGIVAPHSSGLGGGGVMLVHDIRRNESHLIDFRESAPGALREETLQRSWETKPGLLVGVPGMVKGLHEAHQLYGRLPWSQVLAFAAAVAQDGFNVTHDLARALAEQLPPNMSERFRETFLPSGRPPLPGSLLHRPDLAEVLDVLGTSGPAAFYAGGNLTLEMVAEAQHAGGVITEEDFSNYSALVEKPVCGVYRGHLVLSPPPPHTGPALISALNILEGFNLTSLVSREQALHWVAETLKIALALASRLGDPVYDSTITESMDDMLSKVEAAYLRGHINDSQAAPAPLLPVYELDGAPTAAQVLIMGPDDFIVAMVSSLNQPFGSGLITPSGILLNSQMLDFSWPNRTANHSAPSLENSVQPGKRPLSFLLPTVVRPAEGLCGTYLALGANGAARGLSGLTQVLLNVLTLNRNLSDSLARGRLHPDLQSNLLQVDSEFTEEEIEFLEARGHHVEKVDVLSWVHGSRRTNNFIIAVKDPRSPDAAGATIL
[1]
  log2 fold change: -0.094 (inactive)
vorinostat
  log2 fold change: 0.244 (active)
silmitasertib
  log2 fold change: -0.017 (inactive)
[2]
  log2 fold change: 0.015 (inactive)
entospletinib
  log2 fold change: -0.056 (inactive)

## EP300 (UniProt Q09472)
Sequence of UniProt Q09472 (Q09472 whole entry, looked up): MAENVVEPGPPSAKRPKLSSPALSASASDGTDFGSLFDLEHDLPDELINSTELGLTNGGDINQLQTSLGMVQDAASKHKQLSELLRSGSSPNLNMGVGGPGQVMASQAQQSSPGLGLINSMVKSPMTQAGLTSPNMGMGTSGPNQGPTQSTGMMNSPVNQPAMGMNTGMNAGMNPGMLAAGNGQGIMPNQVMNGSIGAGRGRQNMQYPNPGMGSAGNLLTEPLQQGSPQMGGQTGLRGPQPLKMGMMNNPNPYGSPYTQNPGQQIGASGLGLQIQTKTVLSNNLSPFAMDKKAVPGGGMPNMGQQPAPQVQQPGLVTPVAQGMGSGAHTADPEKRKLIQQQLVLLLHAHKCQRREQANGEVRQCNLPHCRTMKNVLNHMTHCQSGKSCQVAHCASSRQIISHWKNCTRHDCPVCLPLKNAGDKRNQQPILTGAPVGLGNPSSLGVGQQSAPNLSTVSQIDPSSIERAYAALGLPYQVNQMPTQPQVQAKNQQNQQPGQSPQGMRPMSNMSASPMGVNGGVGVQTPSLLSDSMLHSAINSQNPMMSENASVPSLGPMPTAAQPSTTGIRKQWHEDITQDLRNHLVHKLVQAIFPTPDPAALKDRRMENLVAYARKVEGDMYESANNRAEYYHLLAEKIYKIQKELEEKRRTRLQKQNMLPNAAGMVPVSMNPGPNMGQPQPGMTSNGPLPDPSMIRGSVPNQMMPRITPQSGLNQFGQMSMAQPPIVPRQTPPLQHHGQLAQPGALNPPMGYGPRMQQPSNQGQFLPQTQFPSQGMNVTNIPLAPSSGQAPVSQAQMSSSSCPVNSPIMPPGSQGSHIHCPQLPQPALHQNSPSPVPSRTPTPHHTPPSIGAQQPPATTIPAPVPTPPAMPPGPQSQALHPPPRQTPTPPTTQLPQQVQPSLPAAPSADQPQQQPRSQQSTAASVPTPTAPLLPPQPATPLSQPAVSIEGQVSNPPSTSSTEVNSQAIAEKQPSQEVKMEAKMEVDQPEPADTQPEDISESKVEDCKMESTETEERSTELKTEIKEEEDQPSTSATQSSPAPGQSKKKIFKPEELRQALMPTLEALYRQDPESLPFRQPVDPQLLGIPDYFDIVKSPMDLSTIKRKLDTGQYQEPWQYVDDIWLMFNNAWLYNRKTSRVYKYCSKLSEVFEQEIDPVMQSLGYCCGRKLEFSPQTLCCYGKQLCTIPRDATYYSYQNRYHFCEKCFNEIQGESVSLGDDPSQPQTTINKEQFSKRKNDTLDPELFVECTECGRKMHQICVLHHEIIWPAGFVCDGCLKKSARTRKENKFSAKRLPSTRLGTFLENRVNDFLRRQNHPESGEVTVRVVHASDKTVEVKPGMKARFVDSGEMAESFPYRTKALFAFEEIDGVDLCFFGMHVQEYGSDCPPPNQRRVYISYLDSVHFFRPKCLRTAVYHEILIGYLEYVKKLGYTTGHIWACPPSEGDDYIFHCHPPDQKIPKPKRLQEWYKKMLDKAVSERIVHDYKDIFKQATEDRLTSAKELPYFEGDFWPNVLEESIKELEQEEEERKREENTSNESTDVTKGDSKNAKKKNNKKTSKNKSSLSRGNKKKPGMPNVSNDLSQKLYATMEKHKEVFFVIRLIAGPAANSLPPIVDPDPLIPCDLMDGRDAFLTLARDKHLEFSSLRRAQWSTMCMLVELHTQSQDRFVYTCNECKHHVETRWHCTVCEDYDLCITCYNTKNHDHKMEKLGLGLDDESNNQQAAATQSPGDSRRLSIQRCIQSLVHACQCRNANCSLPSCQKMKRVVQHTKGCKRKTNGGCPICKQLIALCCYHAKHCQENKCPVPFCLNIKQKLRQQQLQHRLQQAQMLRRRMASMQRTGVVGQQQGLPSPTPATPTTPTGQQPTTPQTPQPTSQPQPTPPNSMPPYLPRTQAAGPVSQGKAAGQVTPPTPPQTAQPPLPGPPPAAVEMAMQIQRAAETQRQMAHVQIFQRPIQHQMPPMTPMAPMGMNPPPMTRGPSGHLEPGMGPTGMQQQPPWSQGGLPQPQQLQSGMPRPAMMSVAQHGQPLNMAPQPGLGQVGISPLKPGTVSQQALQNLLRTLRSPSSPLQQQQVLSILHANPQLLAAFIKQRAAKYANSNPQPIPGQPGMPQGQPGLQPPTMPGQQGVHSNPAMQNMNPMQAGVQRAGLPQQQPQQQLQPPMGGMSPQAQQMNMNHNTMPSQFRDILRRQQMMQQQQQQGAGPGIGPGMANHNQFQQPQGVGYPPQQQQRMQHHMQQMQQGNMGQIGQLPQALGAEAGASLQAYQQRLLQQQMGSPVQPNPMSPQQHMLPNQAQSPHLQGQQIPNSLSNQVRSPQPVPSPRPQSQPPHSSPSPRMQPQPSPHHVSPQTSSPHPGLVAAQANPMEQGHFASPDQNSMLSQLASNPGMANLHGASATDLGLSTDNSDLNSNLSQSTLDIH
[1]
  log2 fold change: 0.018 (inactive)
vorinostat
  log2 fold change: -0.338 (active)
silmitasertib
  log2 fold change: 0.06 (inactive)
[2]
  log2 fold change: 0.015 (inactive)
entospletinib
  log2 fold change: -0.005 (inactive)

## EDARADD (UniProt Q8WWZ3)
Sequence of UniProt Q8WWZ3 (Q8WWZ3 whole entry, looked up): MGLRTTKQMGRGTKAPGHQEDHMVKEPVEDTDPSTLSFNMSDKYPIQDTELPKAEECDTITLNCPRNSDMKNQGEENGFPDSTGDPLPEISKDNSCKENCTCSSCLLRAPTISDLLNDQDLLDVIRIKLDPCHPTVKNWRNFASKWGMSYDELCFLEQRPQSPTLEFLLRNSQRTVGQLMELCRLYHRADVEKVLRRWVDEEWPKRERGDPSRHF
[1]
  log2 fold change: 0.022 (inactive)
vorinostat
  log2 fold change: -0.168 (inactive)
silmitasertib
  log2 fold change: 0.02 (inactive)
[2]
  log2 fold change: -0.05 (inactive)
entospletinib
  log2 fold change: -0.057 (inactive)

## EED, A0A5F9ZI63
[1]
  log2 fold change: -0.022 (inactive)
vorinostat
  log2 fold change: -0.227 (active)
silmitasertib
  log2 fold change: 0.043 (inactive)
[2]
  log2 fold change: -0.018 (inactive)
entospletinib
  log2 fold change: 0.009 (inactive)

## GDPD1 (UniProt Q8N9F7)
Sequence of UniProt Q8N9F7 (Q8N9F7 whole entry, looked up): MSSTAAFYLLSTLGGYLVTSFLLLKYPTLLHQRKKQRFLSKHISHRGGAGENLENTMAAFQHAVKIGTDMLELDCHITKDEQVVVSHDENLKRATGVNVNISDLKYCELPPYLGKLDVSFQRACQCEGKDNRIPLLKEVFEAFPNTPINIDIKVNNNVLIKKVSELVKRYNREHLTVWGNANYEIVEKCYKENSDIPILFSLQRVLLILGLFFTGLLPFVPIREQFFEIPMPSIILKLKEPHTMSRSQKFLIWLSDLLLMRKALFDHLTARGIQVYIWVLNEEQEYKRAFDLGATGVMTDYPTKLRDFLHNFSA
[1]
  log2 fold change: -0.137 (inactive)
vorinostat
  log2 fold change: 0.056 (inactive)
silmitasertib
  log2 fold change: 0.033 (inactive)
[2]
  log2 fold change: 0.177 (inactive)
entospletinib
  log2 fold change: -0.092 (inactive)

## GEMIN4 (UniProt P57678)
Sequence of UniProt P57678 (P57678 whole entry, looked up): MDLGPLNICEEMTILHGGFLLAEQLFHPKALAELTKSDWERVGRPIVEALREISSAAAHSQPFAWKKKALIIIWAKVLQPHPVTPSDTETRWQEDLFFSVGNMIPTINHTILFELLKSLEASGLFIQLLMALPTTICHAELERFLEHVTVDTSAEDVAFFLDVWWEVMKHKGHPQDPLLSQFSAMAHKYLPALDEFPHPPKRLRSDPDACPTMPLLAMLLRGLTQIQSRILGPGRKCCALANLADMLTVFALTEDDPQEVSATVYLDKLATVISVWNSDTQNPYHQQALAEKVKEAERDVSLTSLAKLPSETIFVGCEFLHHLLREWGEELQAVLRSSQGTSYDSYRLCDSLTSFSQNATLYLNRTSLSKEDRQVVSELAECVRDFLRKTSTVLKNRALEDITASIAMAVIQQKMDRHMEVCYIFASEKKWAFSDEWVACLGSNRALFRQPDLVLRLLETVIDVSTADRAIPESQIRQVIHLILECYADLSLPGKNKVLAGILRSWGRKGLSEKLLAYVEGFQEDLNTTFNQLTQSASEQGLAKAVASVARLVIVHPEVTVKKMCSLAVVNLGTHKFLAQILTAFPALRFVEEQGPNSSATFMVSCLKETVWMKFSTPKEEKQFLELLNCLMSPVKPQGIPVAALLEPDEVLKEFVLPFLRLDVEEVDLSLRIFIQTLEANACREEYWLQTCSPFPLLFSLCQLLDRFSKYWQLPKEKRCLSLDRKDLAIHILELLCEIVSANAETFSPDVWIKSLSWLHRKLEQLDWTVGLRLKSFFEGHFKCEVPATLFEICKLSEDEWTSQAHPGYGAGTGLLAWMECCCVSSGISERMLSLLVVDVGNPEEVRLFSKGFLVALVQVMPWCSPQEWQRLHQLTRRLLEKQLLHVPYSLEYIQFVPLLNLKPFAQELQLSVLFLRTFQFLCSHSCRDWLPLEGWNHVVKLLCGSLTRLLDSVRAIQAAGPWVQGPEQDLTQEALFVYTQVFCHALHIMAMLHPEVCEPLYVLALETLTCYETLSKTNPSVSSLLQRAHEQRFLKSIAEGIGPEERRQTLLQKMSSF
[1]
  log2 fold change: -0.025 (inactive)
vorinostat
  log2 fold change: -0.435 (active)
silmitasertib
  log2 fold change: 0.1 (inactive)
[2]
  log2 fold change: 0.019 (inactive)
entospletinib
  log2 fold change: 0.034 (inactive)

## ESYT2 (UniProt H7BXI1)
[1]
  log2 fold change: -0.041 (inactive)
vorinostat
  log2 fold change: 0.243 (active)
silmitasertib
  log2 fold change: -0.002 (inactive)
[2]
  log2 fold change: -0.002 (inactive)
entospletinib
  log2 fold change: 0.019 (inactive)

## EPB41, A0A2R8Y6D0
[1]
  log2 fold change: 0.082 (inactive)
vorinostat
  log2 fold change: 0.094 (inactive)
silmitasertib
  log2 fold change: 0.037 (inactive)
[2]
  log2 fold change: -0.08 (inactive)
entospletinib
  log2 fold change: 0.016 (inactive)

## GABPB1 isoform 3 (UniProt Q06547)
Sequence of UniProt Q06547 (Q06547 whole entry, looked up): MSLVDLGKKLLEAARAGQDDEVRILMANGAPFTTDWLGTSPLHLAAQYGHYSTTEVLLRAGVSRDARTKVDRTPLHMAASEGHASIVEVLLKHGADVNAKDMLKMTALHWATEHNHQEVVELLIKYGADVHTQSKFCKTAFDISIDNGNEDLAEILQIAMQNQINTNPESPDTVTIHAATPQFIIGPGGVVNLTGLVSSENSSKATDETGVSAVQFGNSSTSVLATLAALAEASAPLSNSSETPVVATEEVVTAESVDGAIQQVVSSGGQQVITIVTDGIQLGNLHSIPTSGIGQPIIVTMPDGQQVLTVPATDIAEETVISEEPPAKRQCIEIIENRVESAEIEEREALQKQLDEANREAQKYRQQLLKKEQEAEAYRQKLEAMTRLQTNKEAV
[1]
  log2 fold change: -0.012 (inactive)
vorinostat
  log2 fold change: -0.41 (active)
silmitasertib
  log2 fold change: 0.08 (inactive)
[2]
  log2 fold change: 0.067 (inactive)
entospletinib
  log2 fold change: -0.024 (inactive)
